# From paper PMC7862700, “An all-to-all approach to the identification of sequence-specific readers for epigenetic DNA modifications on cytosine”
# Experiments:
# Test in all cases: DAPPL (digital affinity profiling via proximity ligation, sequencing); 10 mM Tris-HCl pH 7.5, 50 mM NaCl, 1 mM DTT, 4% glycerol, room temperature, 30 min; GST-TFs on glutathione beads, 16-mer random dsDNA library, 0.1% formaldehyde crosslink after washing; high values mean tight binding
# FLI1 = target: T1, FLI1 (Homo sapiens, UniProt Q01543 1-452); settings: protein: recombinant; tags: N-terminal GST; dsDNA, one strand shown
# T1 sequence: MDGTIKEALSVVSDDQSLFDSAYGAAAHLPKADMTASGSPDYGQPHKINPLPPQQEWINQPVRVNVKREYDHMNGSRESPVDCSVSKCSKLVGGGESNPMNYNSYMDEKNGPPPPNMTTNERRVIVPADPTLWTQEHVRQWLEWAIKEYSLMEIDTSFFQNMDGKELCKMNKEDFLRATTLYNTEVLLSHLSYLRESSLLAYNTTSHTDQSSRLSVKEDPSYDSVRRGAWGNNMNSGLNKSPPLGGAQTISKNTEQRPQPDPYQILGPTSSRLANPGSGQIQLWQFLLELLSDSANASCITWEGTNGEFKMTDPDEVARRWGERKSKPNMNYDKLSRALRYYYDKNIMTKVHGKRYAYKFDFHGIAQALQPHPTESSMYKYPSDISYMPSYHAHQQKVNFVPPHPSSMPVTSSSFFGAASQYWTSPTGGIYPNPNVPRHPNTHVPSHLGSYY
# How it was run: (§1)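 Binding signal is defined as a hexamer's read frequency for one factor over its frequency for the tag-only sample. To obtain reads, GST-fused human transcription factors were expressed in yeast, captured on glutathione beads, barcoded with DNA and pooled with that sample. Pools met 200 nmole of a 16-mer random double-stranded DNA library in Tris/NaCl/DTT/glycerol buffer for 30 min at room temperature before washing, 0.1% formaldehyde crosslinking, proximity ligation (BsaI/T4 ligase, 1 h, 37 °C), PCR and Illumina NextSeq500 sequencing.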
# ELK1 = target: T2, ELK1 (Homo sapiens, UniProt P19419 1-428); settings: protein: recombinant; tags: N-terminal GST; dsDNA, one strand shown
# T2 sequence: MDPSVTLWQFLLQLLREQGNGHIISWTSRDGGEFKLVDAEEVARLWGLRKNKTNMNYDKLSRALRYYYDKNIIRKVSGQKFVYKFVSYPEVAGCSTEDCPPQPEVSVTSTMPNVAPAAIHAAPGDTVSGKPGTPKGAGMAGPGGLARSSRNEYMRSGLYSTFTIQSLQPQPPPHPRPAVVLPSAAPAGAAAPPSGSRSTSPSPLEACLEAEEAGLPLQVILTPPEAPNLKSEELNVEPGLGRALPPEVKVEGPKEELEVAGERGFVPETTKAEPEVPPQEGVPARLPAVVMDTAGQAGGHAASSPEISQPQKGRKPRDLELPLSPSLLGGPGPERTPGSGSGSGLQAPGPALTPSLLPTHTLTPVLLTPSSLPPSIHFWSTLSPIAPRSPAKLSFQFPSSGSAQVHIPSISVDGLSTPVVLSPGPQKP
# How it was run: as §1
# GABPA = target: T3, GABPA (Homo sapiens, UniProt Q06546 1-454); settings: protein: recombinant; tags: N-terminal GST; dsDNA, one strand shown
# T3 sequence: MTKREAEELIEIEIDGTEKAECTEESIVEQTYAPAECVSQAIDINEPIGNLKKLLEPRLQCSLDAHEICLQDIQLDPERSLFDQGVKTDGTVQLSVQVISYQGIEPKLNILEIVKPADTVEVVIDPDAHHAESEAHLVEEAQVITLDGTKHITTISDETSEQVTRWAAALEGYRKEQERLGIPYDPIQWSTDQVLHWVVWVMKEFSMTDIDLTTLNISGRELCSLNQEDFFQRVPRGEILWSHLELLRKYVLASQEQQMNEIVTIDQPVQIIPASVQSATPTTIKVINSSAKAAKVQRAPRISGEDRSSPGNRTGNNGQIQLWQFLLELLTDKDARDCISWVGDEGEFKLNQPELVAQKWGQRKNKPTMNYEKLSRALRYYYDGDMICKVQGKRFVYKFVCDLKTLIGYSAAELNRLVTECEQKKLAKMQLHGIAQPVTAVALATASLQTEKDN
# How it was run: as §1
# ERG = target: T4, ERG (Homo sapiens, UniProt P11308 1-479); settings: protein: recombinant; tags: N-terminal GST; dsDNA, one strand shown
# T4 sequence: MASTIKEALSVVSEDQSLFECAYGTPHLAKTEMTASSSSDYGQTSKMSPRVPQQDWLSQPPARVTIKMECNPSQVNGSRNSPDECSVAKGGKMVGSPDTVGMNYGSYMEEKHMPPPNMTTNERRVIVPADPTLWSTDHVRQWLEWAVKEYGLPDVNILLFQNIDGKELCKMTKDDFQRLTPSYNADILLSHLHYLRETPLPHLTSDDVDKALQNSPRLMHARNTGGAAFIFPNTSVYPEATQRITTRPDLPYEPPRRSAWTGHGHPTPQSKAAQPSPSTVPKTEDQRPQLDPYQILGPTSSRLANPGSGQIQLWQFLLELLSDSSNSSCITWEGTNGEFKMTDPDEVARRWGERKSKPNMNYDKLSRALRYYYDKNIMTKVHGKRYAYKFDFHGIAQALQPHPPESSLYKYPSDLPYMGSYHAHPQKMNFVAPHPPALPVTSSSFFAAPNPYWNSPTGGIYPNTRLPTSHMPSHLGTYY
# How it was run: as §1
# ELF1 = ELF1 (Homo sapiens, UniProt P32519 1-619); settings: protein: recombinant; tags: N-terminal GST; dsDNA, one strand shown
# How it was run: as §1
# EHF = target: T5, EHF (Homo sapiens, UniProt Q9NZC4 1-300); settings: protein: recombinant; tags: N-terminal GST; dsDNA, one strand shown
# T5 sequence: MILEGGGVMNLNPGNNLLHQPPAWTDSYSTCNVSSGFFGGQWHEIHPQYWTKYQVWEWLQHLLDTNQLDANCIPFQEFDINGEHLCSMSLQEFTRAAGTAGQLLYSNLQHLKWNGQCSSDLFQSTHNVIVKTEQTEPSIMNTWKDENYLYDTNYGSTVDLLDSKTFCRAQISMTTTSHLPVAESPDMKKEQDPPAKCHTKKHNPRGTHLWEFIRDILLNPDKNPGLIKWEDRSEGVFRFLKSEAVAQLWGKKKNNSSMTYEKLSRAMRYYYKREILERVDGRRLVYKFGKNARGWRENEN
# How it was run: as §1
# SPI1 = SPI1 (Homo sapiens, UniProt P17947 1-270); settings: protein: recombinant; tags: N-terminal GST; dsDNA, one strand shown
# How it was run: as §1
# SPIB = SPIB (Homo sapiens, UniProt Q01892 1-262); settings: protein: recombinant; tags: N-terminal GST; dsDNA, one strand shown
# How it was run: as §1
# FEV = target: T6, FEV (Homo sapiens, UniProt Q99581 1-238); settings: protein: recombinant; tags: N-terminal GST; dsDNA, one strand shown
# T6 sequence: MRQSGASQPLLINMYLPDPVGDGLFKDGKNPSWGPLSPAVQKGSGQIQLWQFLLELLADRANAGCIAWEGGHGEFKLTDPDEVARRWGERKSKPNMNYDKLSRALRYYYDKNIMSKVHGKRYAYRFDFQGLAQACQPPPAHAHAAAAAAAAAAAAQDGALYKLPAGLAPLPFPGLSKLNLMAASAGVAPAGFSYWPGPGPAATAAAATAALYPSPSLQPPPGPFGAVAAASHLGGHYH
# How it was run: as §1
# ETV5 = ETV5 (Homo sapiens, UniProt P41161 1-510); settings: protein: recombinant; tags: N-terminal GST; dsDNA, one strand shown
# How it was run: as §1
# HSF1 = HSF1 (Homo sapiens, UniProt Q00613 1-529); settings: protein: recombinant; tags: N-terminal GST; chain copies: 3; dsDNA, one strand shown
# How it was run: as §1
# SPIC = target: T7, SPIC (Homo sapiens, UniProt Q8N5J4 1-248); settings: protein: recombinant; tags: N-terminal GST; dsDNA, one strand shown
# T7 sequence: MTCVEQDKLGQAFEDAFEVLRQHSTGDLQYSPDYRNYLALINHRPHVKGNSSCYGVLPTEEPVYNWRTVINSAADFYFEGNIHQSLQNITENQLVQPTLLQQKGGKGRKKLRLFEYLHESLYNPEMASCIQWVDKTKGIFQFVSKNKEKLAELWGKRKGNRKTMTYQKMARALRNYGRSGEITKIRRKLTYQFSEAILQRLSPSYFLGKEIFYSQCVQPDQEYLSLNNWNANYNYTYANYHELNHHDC
# How it was run: as §1
# ELF4 = ELF4 (Homo sapiens, UniProt Q99607 1-663); settings: protein: recombinant; tags: N-terminal GST; dsDNA, one strand shown
# How it was run: as §1
# ELK4 = target: T8, ELK4 (Homo sapiens, UniProt P28324-2 1-405); settings: protein: recombinant; tags: N-terminal GST; dsDNA, one strand shown
# T8 sequence: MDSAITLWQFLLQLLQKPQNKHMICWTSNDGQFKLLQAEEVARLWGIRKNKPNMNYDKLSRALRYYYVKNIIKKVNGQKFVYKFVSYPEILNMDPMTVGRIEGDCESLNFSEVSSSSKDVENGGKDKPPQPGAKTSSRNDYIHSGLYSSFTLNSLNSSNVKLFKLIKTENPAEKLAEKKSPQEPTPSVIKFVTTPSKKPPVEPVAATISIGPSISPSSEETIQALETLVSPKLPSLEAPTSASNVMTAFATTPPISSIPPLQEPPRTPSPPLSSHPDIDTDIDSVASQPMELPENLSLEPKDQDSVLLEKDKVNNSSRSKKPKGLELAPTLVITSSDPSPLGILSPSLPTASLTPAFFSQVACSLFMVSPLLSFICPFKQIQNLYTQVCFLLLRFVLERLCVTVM
# How it was run: as §1
# ETV2 = target: T9, ETV2 (Homo sapiens, UniProt O00321 1-342); settings: protein: recombinant; tags: N-terminal GST; dsDNA, one strand shown
# T9 sequence: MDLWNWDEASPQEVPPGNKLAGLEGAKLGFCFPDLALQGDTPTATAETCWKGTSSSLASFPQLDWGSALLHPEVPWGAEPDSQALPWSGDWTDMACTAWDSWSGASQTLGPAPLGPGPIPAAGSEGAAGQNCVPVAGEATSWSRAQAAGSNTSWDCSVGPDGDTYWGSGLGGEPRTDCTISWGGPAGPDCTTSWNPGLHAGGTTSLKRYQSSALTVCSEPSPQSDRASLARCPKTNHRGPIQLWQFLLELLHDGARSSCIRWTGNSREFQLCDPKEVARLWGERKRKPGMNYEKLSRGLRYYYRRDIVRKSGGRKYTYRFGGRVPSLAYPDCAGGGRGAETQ
# How it was run: as §1
# CRX = CRX (Homo sapiens, UniProt O43186 1-299); settings: protein: recombinant; tags: N-terminal GST; dsDNA, one strand shown
# How it was run: as §1
# ETV1 = ETV1 (Homo sapiens, UniProt P50549 1-477); settings: protein: recombinant; tags: N-terminal GST; dsDNA, one strand shown
# How it was run: as §1
# Sequence of CRX (O43186 whole entry): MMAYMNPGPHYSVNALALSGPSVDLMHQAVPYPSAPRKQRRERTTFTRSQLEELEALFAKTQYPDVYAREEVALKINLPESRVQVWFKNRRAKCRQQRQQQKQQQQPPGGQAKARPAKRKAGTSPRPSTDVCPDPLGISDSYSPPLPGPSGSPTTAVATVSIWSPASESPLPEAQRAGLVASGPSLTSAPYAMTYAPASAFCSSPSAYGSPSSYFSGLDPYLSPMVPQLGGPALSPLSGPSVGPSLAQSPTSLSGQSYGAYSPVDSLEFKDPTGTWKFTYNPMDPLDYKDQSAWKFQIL
# Sequence of ELF4 (Q99607 whole entry): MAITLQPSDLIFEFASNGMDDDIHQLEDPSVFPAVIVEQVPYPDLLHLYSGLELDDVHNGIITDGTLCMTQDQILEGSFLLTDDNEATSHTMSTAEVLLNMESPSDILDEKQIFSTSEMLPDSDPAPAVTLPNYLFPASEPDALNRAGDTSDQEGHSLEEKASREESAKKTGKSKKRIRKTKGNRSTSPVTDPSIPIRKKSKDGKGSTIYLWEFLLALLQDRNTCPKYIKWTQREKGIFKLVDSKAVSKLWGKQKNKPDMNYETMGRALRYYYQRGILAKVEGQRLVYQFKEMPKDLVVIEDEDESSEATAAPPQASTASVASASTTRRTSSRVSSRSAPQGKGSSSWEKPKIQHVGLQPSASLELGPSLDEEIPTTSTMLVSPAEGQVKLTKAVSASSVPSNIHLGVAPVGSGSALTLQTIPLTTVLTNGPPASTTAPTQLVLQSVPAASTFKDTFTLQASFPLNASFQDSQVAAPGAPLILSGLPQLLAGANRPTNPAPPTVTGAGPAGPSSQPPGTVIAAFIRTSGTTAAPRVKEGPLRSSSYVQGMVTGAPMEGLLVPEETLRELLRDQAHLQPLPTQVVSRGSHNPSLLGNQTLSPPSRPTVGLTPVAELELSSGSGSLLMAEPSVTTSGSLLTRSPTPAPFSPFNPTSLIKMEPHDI
# Sequence of SPIB (Q01892 whole entry): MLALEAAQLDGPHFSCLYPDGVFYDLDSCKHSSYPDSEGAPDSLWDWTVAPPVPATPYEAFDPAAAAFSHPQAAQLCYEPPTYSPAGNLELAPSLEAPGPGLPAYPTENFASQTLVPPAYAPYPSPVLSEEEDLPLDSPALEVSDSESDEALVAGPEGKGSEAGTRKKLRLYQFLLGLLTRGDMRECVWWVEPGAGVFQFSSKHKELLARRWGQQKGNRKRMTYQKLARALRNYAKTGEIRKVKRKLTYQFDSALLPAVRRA
# Sequence of ETV1 (P50549 whole entry): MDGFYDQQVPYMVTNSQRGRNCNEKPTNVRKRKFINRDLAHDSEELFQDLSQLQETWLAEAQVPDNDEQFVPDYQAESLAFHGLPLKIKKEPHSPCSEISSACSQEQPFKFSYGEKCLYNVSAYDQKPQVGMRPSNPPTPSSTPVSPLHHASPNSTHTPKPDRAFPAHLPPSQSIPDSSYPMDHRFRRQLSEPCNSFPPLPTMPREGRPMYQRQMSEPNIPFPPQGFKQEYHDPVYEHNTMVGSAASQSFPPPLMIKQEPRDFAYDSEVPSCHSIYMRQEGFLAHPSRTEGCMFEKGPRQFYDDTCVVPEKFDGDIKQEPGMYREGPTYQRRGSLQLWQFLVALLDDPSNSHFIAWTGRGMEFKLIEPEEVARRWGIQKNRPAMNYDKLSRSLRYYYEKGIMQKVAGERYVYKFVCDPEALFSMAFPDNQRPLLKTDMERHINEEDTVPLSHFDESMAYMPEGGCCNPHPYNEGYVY
# Sequence of ETV5 (P41161 whole entry): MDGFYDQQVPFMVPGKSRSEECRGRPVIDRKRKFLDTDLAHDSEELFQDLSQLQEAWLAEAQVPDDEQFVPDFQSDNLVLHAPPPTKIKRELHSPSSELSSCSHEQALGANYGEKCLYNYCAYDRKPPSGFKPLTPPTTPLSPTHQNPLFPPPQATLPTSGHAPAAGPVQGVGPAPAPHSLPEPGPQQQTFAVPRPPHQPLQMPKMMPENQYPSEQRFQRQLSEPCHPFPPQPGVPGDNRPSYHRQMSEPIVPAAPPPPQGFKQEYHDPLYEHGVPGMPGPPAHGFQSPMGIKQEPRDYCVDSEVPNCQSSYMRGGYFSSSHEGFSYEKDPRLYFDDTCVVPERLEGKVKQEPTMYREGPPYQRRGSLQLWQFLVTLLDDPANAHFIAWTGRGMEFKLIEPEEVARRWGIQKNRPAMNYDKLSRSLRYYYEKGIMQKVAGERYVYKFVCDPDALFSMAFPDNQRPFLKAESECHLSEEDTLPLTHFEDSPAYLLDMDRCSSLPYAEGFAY
# Sequence of ELF1 (P32519 whole entry): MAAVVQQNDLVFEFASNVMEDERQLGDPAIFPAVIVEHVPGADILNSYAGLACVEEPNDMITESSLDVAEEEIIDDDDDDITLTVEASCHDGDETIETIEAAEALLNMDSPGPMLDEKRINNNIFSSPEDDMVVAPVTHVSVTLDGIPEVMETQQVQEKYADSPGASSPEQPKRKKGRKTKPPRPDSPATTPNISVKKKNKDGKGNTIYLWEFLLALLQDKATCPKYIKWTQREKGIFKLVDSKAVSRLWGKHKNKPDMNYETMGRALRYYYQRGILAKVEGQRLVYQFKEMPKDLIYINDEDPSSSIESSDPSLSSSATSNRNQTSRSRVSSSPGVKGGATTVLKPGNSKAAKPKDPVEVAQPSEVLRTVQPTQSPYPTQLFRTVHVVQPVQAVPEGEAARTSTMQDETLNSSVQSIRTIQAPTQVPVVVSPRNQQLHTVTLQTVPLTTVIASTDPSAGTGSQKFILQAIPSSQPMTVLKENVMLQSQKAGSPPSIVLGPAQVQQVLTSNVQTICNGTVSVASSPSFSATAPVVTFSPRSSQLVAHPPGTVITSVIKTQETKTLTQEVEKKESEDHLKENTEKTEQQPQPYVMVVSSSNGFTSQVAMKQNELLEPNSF
# Sequence of HSF1 (Q00613 whole entry): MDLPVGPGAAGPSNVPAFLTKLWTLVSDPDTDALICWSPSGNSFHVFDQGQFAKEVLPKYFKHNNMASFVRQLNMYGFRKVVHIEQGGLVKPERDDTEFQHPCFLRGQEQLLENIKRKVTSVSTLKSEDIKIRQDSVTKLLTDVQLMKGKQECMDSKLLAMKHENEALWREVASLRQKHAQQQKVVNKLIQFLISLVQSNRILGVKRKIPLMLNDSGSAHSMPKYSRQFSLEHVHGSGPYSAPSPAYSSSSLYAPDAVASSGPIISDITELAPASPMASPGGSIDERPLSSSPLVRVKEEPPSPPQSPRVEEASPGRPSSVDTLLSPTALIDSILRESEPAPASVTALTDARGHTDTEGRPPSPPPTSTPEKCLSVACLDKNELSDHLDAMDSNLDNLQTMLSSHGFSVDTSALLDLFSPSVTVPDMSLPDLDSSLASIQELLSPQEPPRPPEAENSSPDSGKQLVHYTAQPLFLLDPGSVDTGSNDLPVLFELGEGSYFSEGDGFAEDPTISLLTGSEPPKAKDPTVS
sequence,measurement,setting,value
GAAAAG,binding signal,FLI1,"1.05 fold enrichment (6-mer frequency, TF over GST control)"
same,binding signal,ELK1,"1.01 fold enrichment (6-mer frequency, TF over GST control)"
same,binding signal,GABPA,"1.07 fold enrichment (6-mer frequency, TF over GST control)"
same,binding signal,ERG,"1.06 fold enrichment (6-mer frequency, TF over GST control)"
same,binding signal,ELF1,"1.04 fold enrichment (6-mer frequency, TF over GST control)"
same,binding signal,EHF,"1.11 fold enrichment (6-mer frequency, TF over GST control)"
same,binding signal,SPI1,"1.3 fold enrichment (6-mer frequency, TF over GST control)"
same,binding signal,SPIB,"1.14 fold enrichment (6-mer frequency, TF over GST control)"
same,binding signal,FEV,"1.04 fold enrichment (6-mer frequency, TF over GST control)"
same,binding signal,ETV5,"1.02 fold enrichment (6-mer frequency, TF over GST control)"
same,binding signal,HSF1,"1.22 fold enrichment (6-mer frequency, TF over GST control)"
same,binding signal,SPIC,"1.1 fold enrichment (6-mer frequency, TF over GST control)"
same,binding signal,ELF4,"1.05 fold enrichment (6-mer frequency, TF over GST control)"
same,binding signal,ELK4,"1.01 fold enrichment (6-mer frequency, TF over GST control)"
same,binding signal,ETV2,"1.11 fold enrichment (6-mer frequency, TF over GST control)"
same,binding signal,CRX,"1.01 fold enrichment (6-mer frequency, TF over GST control)"
same,binding signal,ETV1,"1.15 fold enrichment (6-mer frequency, TF over GST control)"
